According to PubChem BioAssay (EPA / NIEHS):
“And” between values parts separate entries of the source, which are not always exact repeats. Equal values may be shown once. A structure can be active in one record and inactive in another. The source made the active and inactive calls. Rule for the calls: active = hit-call score of the fitted dose curve at least 0.9, where 1 is the maximum; inactive = score below 0.9.

Each compound was assayed on cysteine-aspartic acid protease (CASP8), CASP8 (gene 841) (assay: LTEA_HepaRG_CASP8: Life Technologies and Expression Analysis (LTEA) Assay for cysteine-aspartic acid protease (CASP8) using HepaRG (AID 2283480)). Conditions: mRNA level, 48 h; actives raise or lower the signal.
Procedure: LTEA_HepaRG is a cell based, multiplexed-readout assay that uses HepaRG, a human liver cell line, with measurements taken at 48 hours after chemical dosing on a 96-well plate.LTEA_HepaRG_CASP8 is one of 102 assay component(s) measured in the LTEA HepaRG cell culture assay. It is a marker of Cell proliferation, survival, death.Data from the assay component LTEA_HepaRG_CASP8 was analyzed into 1 endpoint. This assay endpoint, LTEA_HepaRG_CASP8, was analyzed with bidirectional fitting relative to DMSO as the negative control and baseline of activity. Using a type of inducible reporter, measures of mRNA induction for gain or loss-of-signal activity can be used to understand regulation of transcription factor activity. To generalize the intended target to other relatable targets, this assay endpoint is annotated to the protease intended target family, where the subfamily is cysteine protease.
A total of 1060 chemcials from the ToxCast library were tested in eight-point concentration-response experiments. Cell culture and cytotoxicity assays were conducted at Thermo Fisher Scientific's Custom Services facility (Madison, WI). A single lot of human HepaRG cells (Thermo Fisher Scientific, Frederick, MD) was used for the cell culture experiments. 96-well format collagen type I coated plates of human HepaRG cells were prepared using established methods. Briefly, cryopreserved HepaRG cells were thawed, plated at a density of approximately 100,000 cells/well in HepaRG Thaw, Plate, and General Purpose media (HPRG770, Thermo Fisher Scientific), and incubated for 48 hours. 0.5% DMSO was selected as vehicle control to balance the requisite need of DMSO in HepaRG cultures to maintain differentiation (for example, baseline metabolism, proportions of hepatocytes vs. cholangiocytes), while enabling further hepatic receptor pathway activation (for example, PXR and CAR) in response to chemical exposure. 48 hours after plating, the culture medium was replaced with HepaRG Serum-Free Incudtion Media. Cells were exposed to each test chemical in duplicate and maintained in CO2 incubators for another 48 hours. Chemical plates were thawed to room temperature and 200x concentrations of treatment groups were prepared. 8-point conentration-reponse curves were made with the highest exposure at 100 uM, followed by half-log dilutions, all in 0.5% DMSO. Each test plate contained variouse controls, induction positive controls (1mM phenobarbital), cytotoxicity positive controls ([…] aflatoxin B1), vehicle controls (0.5% DMSO), and total lysis controls (0.5% DMSO). Cell morphology images were taken using an Essen IncuCyte FLR automated microscope, with six 96-well plates imaged in about 24 minutes. Images were captured and exported and JPEG files. Spent culture media was transfered to black-well plates for the LDH assay, and remaining media was sorted at -80 C for later use. Cells were treated with RLT buffer and frozen until shipped for gene expression analysis. Total RNA was isolated from the cell suspension in 75 uL of Buffer RLT (Qiagen, Germantown, MD 20874) by Quintiles/Expression Analysis (Durham, NC) using a custom isolation procedure. Total RNA from each plate well was transferred to a preamplification plate. Fluidigm's 96.96 Dynamic ArrayTM (Fluidigm, Amsterdam, the Netherlands) technology was used for gene expression analyses by quantitative reverse transcription polymerase chain reaction (qRT-PCR, performed by Quintiles/Expression Analysis, Durham, NC)89. Standard TaqManTM Assays (Applied Biosystems/ThermoFisher Scientific, Foster City, CA) were used to assess the expression of 93 genes selected based on their selectivity and sensitivity to important hepatic receptors known to be modulated by environmental chemicals; importance in human hepatocyte functionality; and hepatotoxicity. […]
`CCOC(=O)C(Cl)Cc1cc(-n2nc(C)n(C(F)F)c2=O)c(F)cc1Cl` (stereo not given) was tested, and the outcome was “inactive”. `CC(Oc1ccc(Cl)cc1Cl)C(=O)O` (stereo not given) was tested, and the outcome was “inactive”. `COC(=O)C=C(C)OP(=O)(OC)OC` was tested, and the outcome was “inactive”. In the case of `OC(c1ccc(Cl)cc1)(c1cncnc1)c1ccccc1Cl` (stereo not given), the AC50 was 50 µM (active). `CCOC(=O)CC(SP(=S)(OC)OC)C(=O)OCC` (stereo not given) was tested, and the outcome was “inactive”. With `CNC(=S)S` the outcome was “inactive”. In the case of `Cc1ccc(-c2c(Cl)nc(C#N)n2S(=O)(=O)N(C)C)cc1`, the AC50 was 89.8 µM (active). `CCCCC(CC)COC(=O)c1ccccc1C(=O)OCC(CC)CCCC` (stereo not given) was tested, and the outcome was “inactive”. In the case of `N#Cc1cc(Br)c(O)c(Br)c1`, the AC50 was 23.6 µM (active). `CCCC1COC(Cn2cncn2)(c2ccc(Cl)cc2Cl)O1` (stereo not given) was tested, and the outcome was “inactive”. In the case of `COc1cnc(OC)n2nc(NS(=O)(=O)c3c(OCC(F)F)cccc3C(F)(F)F)nc12`, the outcome was “inactive”. In the case of `CCCCOC(=O)c1ccccc1C(=O)OCCCC`, the outcome was “inactive”. With `CC(C)Oc1cc(-n2nc(C(C)(C)C)oc2=O)c(Cl)cc1Cl` the outcome was “inactive”. For `CS/C(C)=N/OC(=O)N(C)SN(C)C(=O)O/N=C(\C)SC`, the outcome was “inactive”. In the case of `Cc1cc(Cl)ccc1OCC(=O)O`, the outcome was “inactive”. For `C=CCC1=C(C)C(OC(=O)C2C(C=C(C)C)C2(C)C)CC1=O` (stereo not given), the outcome was “inactive”. With `Oc1ccccc1-c1ccccc1` the outcome was “inactive”. `COC(=O)c1ccccc1C(=O)OC` was tested, and the outcome was “inactive”. `O=C(O)COc1nc(Cl)c(Cl)cc1Cl` was tested, and the outcome was “inactive”. `CCCN(CCC)c1c([N+](=O)[O-])cc(S(N)(=O)=O)cc1[N+](=O)[O-]` was tested, and the AC50 was 83.3 µM (active) and 79.5 µM (active) and the outcome was “inactive”. `CCON=C(CC)C1=C(O)CC(c2c(C)cc(C)cc2C)CC1=O` (stereo not given) was tested, and the outcome was “inactive”. For `CC(C)C1(C)N=C(c2nc3ccccc3cc2C(=O)O)NC1=O` (stereo not given), the outcome was “inactive”. In the case of `CC(C)(C)c1ccc(CSc2cnn(C(C)(C)C)c(=O)c2Cl)cc1`, the AC50 was 12.8 µM (active). With `N#Cc1nn(-c2c(Cl)cc(C(F)(F)F)cc2Cl)c(N)c1S(=O)C(F)(F)F` (stereo not given) the outcome was “inactive”. In the case of `CC1COC(Cn2cncn2)(c2ccc(Oc3ccc(Cl)cc3)cc2Cl)O1` (stereo not given), the outcome was “inactive”. For `CN(C)C(=S)SSC(=S)N(C)C`, the outcome was “inactive”. `COP(N)(=O)SC` (stereo not given) was tested, and the outcome was “inactive”. In the case of `COC(=O)N(OC)c1ccccc1COc1ccn(-c2ccc(Cl)cc2)n1`, the AC50 was 80.1 µM (active). In the case of `CCCCNC(=O)n1c(NC(=O)OC)nc2ccccc21`, the outcome was “inactive”. In the case of `CO/C=C(/C(=O)OC)c1ccccc1Oc1cc(Oc2ccccc2C#N)ncn1`, the outcome was “inactive”. `CNC(=O)ON=CC(C)(C)SC` was tested, and the outcome was “inactive”. `COc1nc(NC(C)C)nc(NC(C)C)n1` was tested, and the outcome was “inactive”. `COC(=O)C(C)Oc1ccc(Oc2ccc(Cl)cc2Cl)cc1` (stereo not given) was tested, and the outcome was “inactive”. `COc1ccc(C(c2ccc(OC)cc2)C(Cl)(Cl)Cl)cc1` was tested, and the outcome was “inactive”. For `CCc1nn(C)c(C(=O)NCc2ccc(C(C)(C)C)cc2)c1Cl`, the AC50 was 35.8 µM (active). For `CCNc1nc(Cl)nc(NCC)n1`, the outcome was “inactive”. `C#CCOS(=O)OC1CCCCC1Oc1ccc(C(C)(C)C)cc1` (stereo not given) was tested, and the AC50 was 31.3 µM (active). For `C=CCC1=C(C)[C@@H](OC(=O)[C@@H]2[C@@H](C=C(C)C)C2(C)C)CC1=O`, the outcome was “inactive”. In the case of `C=CC1(C)OC(=O)N(c2cc(Cl)cc(Cl)c2)C1=O` (stereo not given), the outcome was “inactive”.
